Screening results as filed in PubChem.
SARS PLpro yeast = SARS-CoV PLP inhibition in yeast; AID 485353; Potency, µM (series often up to 32.9 µM), for inactives: at the top dose activity, positive = growth rescue, most hits filed as activators; S. cerevisiae expressing SARS-CoV PLpro, growth rescue; actives 0.19% (n = 330,000); calls by dose curve; note: potency is the fitted concentration of half-maximal effect; 0% is about no effect; nearly all actives have a fitted effect of over 55% in size
AMA1 RON2 block = inhibitors of Plasmodium falciparum AMA1-RON2 interaction; AlphaScreen AMA1-biotinylated RON2 peptide binding; actives 0.2% (n = 360,000); Potency, µM (titrated, usually from 58.2 µM), without a hit: at the highest dose activity change, negative = inhibition, most hits filed as inhibitors;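 note: potency is the fitted concentration of half-maximal effect; 0% = vehicle wells and -100% = peptide control; nearly all actives have a fitted effect of over 45% in size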
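AMA1 (3D7) with his tag at 25 nM final met compounds first, then biotinylated RON2 peptide at 25 nM; detection used donor plus acceptor beads, 10 µg/mL apiece, read by AlphaScreen after 30 min at room temperature.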
Pf growth 48h = inhibits P. falciparum growth in the first generation, 48 h; P. falciparum luciferase growth in erythrocytes, 48 h; Potency, µM (top dose mostly 28.7 µM), without a hit: at the highest dose activity change, negative = inhibition, usual class: inhibitors; actives 5.9% (n = 310,000); note: potency is the fitted concentration of half-maximal effect; % is set by controls: 0 for no effect and ±100 for the full control effect
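Luciferase-expressing P. falciparum in infected erythrocytes (2% hematocrit, 0.1% parasitemia final) in RPMI 1640/0.5% Albumax were exposed to compound for 48 hours at 37 C, 5% CO2; growth read as luminescence.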
CHX counter = counter-screen hit for Shiga toxin inhibitors, cycloheximide | cell reporter, cycloheximide protein synthesis inhibition counterscreen | max response, % | actives 12% (n = 300,000); in the data active = max response mostly above about 13%, no sharp cut-off; inactive = mostly below about 14%; note: read at 38.3 µM for the half of the compounds with a filed dose; 0% is about no effect
Pf growth 96h = inhibits malaria parasite growth, 96 h | P. falciparum luciferase reporter growth, 96 h | Potency, µM (series often up to 28.7 µM), inactives show at the top dose activity change, negative = inhibition, most hits filed as inhibitors | actives 6.9% (n = 320,000) | AID 504834; note: potency is the fitted concentration of half-maximal effect; % is set by controls: 0 for no effect and ±100 for the full control effect
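Plates of compound plus infected erythrocytes (2% hematocrit, 0.05% parasitemia final) incubate 96 hours, 37 C, 5% CO2. Detection reagent added; reduced luminescence from the parasites' luciferase reporter flags inhibition.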
Shiga inhibitor = Shiga toxin inhibition | AID 2315 | actives 9.2% (n = 290,000) | inhibition, % at 38.7 µM | Vero cells, Shiga toxin protein synthesis inhibition reporter; in the data active = inhibition mostly above about 28%, no sharp cut-off; inactive = mostly below about 43%; note: 0% is about no effect
* marks the source's active call; other numbers are inactive results; ? = inconclusive; · = no result given; [ ] = another dose, or the depositor's remark. Most compounds without a hit are left out; they make up all but 19% or so of the library. Unless noted, calls come from the whole dose curve; as a rule, active = well fitted curve in the direction sought with a large enough effect; inconclusive = small, poorly fitted or top-dose-only effect, or another doubt; inactive = no such curve, though single readings can be large; an effect the other way counts as inactive or inconclusive.

SMILES	SARS PLpro yeast	AMA1 RON2 block	Pf growth 48h	CHX counter	Pf growth 96h	Shiga inhibitor
COC(=O)c1ccc(CN2C(=O)C3CCCCC3C2=O)o1 (stereo not drawn)	-5.9%	-1.9%	3.29µM*	-3.9	60.2%	11.2
Cc1ccc(S(=O)(=O)N2CCN(C(=O)COC(=O)C3(C)CC3(Cl)Cl)CC2)c(C)c1 (stereo not drawn)	8.1%	1.8%	10.4µM*	·	?	·
COC(CSc1nc(N)c2c3c(sc2n1)CN(C)CC3)OC	1.6%	-7.7%	?	30.7*	?	41.7
COc1ccc(C(=O)NCC(=O)OCC(=O)Nc2cccc(S(=O)(=O)N3CCCC3)c2)cc1	0.3%	-2.3%	-11.3%	4.0	106.8%	-4.6
O=C(NC(Cc1ccc(O)cc1)C(=O)N=Nc1c(O)[nH]c2ccccc12)c1ccccc1 (stereo not drawn)	·	-2.4%	·	·	·	·
Cc1cccc(NC(=O)CSc2nccn2Cc2ccco2)c1C	1.3%	10.2%	26.0%	17.7*	44.7%	53.3
N/C(=N\OC(=O)c1ccc(Cl)cc1)c1ccc(Cl)cc1	-94.2%	6.5%	?	21.1*	2.62µM*	53.8*
C#CCOCCOCCOCCNc1nc(N2CCN(C(=O)Cn3cc(CC(C)O)nn3)CC2)nc(N2CCN(C(=O)[C@H](CCCCN)n3cc(CCC(=O)O)nn3)CC2)n1 (stereo partly drawn)	-6.1%	-4.3%	20.8%	-3.1	-1.3%	-14.0
C=C1C(=O)C2=CC1CCC(=O)C1(C)CCC(OC(C)=O)C(C)(C)C1CC2O (stereo not drawn)	·	11.8%	·	·	·	·
CCOC(=O)c1[nH]c(C)c(C(=O)Nc2ccccc2C)c1C	-2.8%	0.0%	36.5%	8.4	26.5%	8.3
COc1ccc(/C=N/c2oc(-c3ccccc3)cc2C#N)cc1OC	-7.5%	15.5%	-11.8%	22.8*	21.6%	62.1*
Cc1ccc(C(C(=O)NC2CCCCC2)N(C(=O)c2csnn2)C2CC2)cc1 (stereo not drawn)	0.8%	-5.9%	-3.5%	11.5	-12.0%	21.2
CC1CCCC2(C1)NC(=S)N(c1ccccc1)N2 (stereo not drawn)	-17.6%	2.6%	39.4%	28.4*	66.3%	27.5
O=C(COC(=O)CCSc1ccccc1)NCc1ccccc1Cl	-16.3%	18.0%	12.6%	19.0*	-20.7%	43.0
O=C(O)c1ccc(-c2sc(Nc3ccccc3)n[n+]2-c2ccc(F)cc2)cc1	-1.9%	-2.3%	21.0%	-1.6	29.8%	-4.6
O=C(NCC(c1ccco1)N1CCCC1)c1cccc(S(=O)(=O)Nc2ccc(F)cc2)c1 (stereo not drawn)	-6.7%	2.4%	13.1µM*	·	14.7µM*	·
CC(=O)Nc1ccc(C(=O)N2CCCCC2c2cc(C(=O)Nc3cccc(C#N)c3)no2)cc1 (stereo not drawn)	·	2.8%	·	·	·	·
CCCCn1c(=O)c2c(nc3n2CCCN3Cc2ccccc2)n(C)c1=O	3.1%	-9.0%	5.22µM*	-4.1	?	-16.2
CC(=O)c1ccc(N2CCN(C(=O)C(=O)c3c(C)[nH]c4ccccc34)CC2)cc1	-4.1%	-11.6%	-12.9%	15.4*	35.8%	16.4
O=C(NC1CCCCC1)C(C1CC1)n1c(=O)c(-c2cc3ccccc3[nH]2)nc2ccccc21 (stereo not drawn)	·	67.7%	·	·	·	·
Cc1nc2sccn2c(=O)c1CCN1CCC(=C(c2ccccc2)c2ccc(F)cc2)CC1	4.6%	·	14.7µM*	-4.8	14.7µM*	-15.6
CCC(C)N(C(=O)COC(=O)c1ccc(N)c([N+](=O)[O-])c1)C1CCS(=O)(=O)C1 (stereo not drawn)	·	-10.5%	·	·	·	·
C#CCOCCOCCOCCNc1nc(N2CCN(C(=O)[C@H](CCCCN)n3cc([C@@H](N)[C@H](C)CC)nn3)CC2)nc(N2CCN(C(=O)[C@H](CCC(=O)O)n3cc([C@@H](N)CCSC)nn3)CC2)n1	-5.8%	12.3%	·	·	·	·
CCN(CC(=O)Nc1ccc(OC)cc1)C(=O)Cc1ccsc1	-0.6%	5.3%	-15.6%	·	-21.6%	·
Cc1ccccc1CN1CCN(C2CCC2)CC1CCO (stereo not drawn)	-0.4%	-8.8%	0.7%	1.1	14.7µM*	18.9
SMILES	SARS PLpro yeast	AMA1 RON2 block	Pf growth 48h	CHX counter	Pf growth 96h	Shiga inhibitor
CC(OC(=O)CCCN=C1NS(=O)(=O)c2ccccc21)C(=O)NC1CCCCC1C (stereo not drawn)	3.1%	-2.2%	55.0%	11.5	-24.1%	-6.2
CNC(=O)Nc1ccc(Cl)cc1	-31.4%	41.6%	44.5%	20.7*	42.7%	17.8
COC(=O)c1ccc(NC(=O)CCCN2C(=O)NC(C)(C)C2=O)cc1	0.7%	-5.7%	4.7%	·	-10.6%	·
COc1ccc2cc3c(N)nn(C(=O)c4ccccc4Cl)c3nc2c1	-1.8%	4.1%	8.28µM*	-1.4	?	-16.2
COc1ccc(-c2oc3ccccc3c2C(=O)OCc2ccc(O)cc2)cc1	1.9%	0.6%	142.7%	24.3*	47.2%	27.7*
CCc1ccccc1NC(=S)N1N=CCC1c1ccccc1 (stereo not drawn)	-0.4%	52.9%	?	16.5*	-15.2%	54.8
COc1ccc(C(NC(=O)C2CCN(CCOc3ccc(Cl)cc3Cl)CC2)c2cccs2)cc1 (stereo not drawn)	·	-0.4%	·	·	·	·
C[C@@H]1CN([C@@H](C)CO)C(=O)c2cc(N(C)C)ccc2O[C@@H](C)CCCCO[C@@H]1CN(C)Cc1ccc2c(c1)OCO2	·	-16.6%	·	·	·	·
CCOc1ccc(N(C(=O)c2snc(C(N)=O)c2N)C(C(=O)NC2CCCC2)c2ccncc2)cc1 (stereo not drawn)	0.0%	-8.4%	0.0%	-6.2	?	2.2
O=C(C1=C(O)C(=O)N(c2ccccc2)C1c1ccc([N+](=O)[O-])cc1)c1cccs1 (stereo not drawn)	2.1%	6.5%	-1.2%	-2.2	67.3%	-8.5
CC1CCN(CCNC(=O)c2ccc3c(=O)n(Cc4ccc(Cl)cc4)c(=S)[nH]c3c2)CC1	-0.3%	29.4%	3.7µM*	8.5	-6.1%	-0.6
O=C(NCCCN1CCOCC1)c1ccc2c(c1)N(Cc1cccc(Cl)c1)C(=O)c1ccccc1S2=O (stereo not drawn)	2.9%	-8.9%	11.7µM*	-1.6	-6.8%	2.0
Cc1cc2c(Nc3cccc(O)c3)ncnc2s1	·	-2.3%	365.8%	18.5*	9.4%	23.5
Cc1ccc(-c2cc(C(=O)NCCCN3CCOCC3)c3ccccc3n2)cc1C	-0.8%	-1.7%	-95.9%	8.3	?	46.5*
Cc1cccc(NC(=O)CSc2nccn2Cc2ccco2)c1	-7.3%	-16.5%	67.4%	61.6*	80.6%	90.8*
O=C(CN1CCN(c2ncc(C(F)(F)F)cc2Cl)CC1)N1CCN(c2ncc(C(F)(F)F)cc2Cl)CC1	-15.9%	34.3%	·	0.9	11.7µM*	-12.0
COc1ccccc1NC(=O)c1cc(Sc2nncn2C)nc2ccccc12	2.3%	-9.0%	-26.4%	-1.3	·	-10.5
O=C(Nc1ccccc1)Nc1nnc(Cc2ccc(F)cc2)s1	1.6%	4.0%	?	-2.2	8.28µM*	-3.3
